Compounds with a hit are over-represented: about 5.7% of the library has one in this group of screens.
BAZ2B block: BAZ2B (human) inhibition | AID 504333 | 4.4% of 360,000 active | Potency, µM (highest dose often 114 µM), for the others: at the highest dose activity change, negative = inhibition, usual class: inhibitors | AlphaScreen BAZ2B-H3K14Ac peptide displacement; also: potency is read from the fitted curve at half-maximal effect; % is scaled to controls: 0 for no effect and ±100 for the full control effect; nearly all actives have a fitted effect of over 60% in size
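BAZ2B (50 nM) with biotin-H3(5-23)K14Ac peptide (50 nM) in PBS pH 7.4, 0.01% Tween-20, preformed 30 min, then compound 30 min at room temperature; top concentration 110uM. AlphaScreen streptavidin donor/nickel chelate acceptor beads (10 ug/mL final), 20 min dark, signal read.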
L3MBTL1 inh: blocks human L3MBTL1; Q9Y468; AlphaScreen L3MBTL1–H3K9me1 peptide binding; Potency, µM (highest dose often 57.1 µM), for the others: at the highest dose activity, negative = inhibition, actives largely listed as inhibitors; 0.66% of 230,000 active; also: potency is read from the fitted curve at half-maximal effect; % is scaled to controls: 0 for no effect and ±100 for the full control effect; nearly all actives have a fitted effect of over 60% in size
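Displacement of a biotinylated histone H3(1-15) peptide monomethylated at Lys9 (75 nM) from L3MBTL1 (50 nM) was measured by AlphaScreen after a 30 min room-temperature compound incubation; cefsulodin titration served as intraplate control.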
PI5P4Ka inh: inhibitors of human PI5P4K alpha. max response, %. AID 652105. P48426. 1.2% of 330,000 active. PI5P4Kalpha enzyme, ADP-Glo luminescence, 60 min; stronger effect = lower value; active = max response of -50% or lower; inconclusive = between -30% and -50%; inactive = -30% or higher; also: value at the top dose of about 77 µM; % is scaled to controls: 0 for no effect and ±100 for the full control effect
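ADP-Glo luminescence end-point after a 60 min room-temperature kinase reaction. PI5P4Kalpha and substrate in HEPES pH 7.4 buffer with EGTA, 0.1% CHAPS and 5% DMSO; ATP at 5 microM final.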
JMJD2E inh: inhibitors of human JMJD2E histone demethylase; B2RXH2; JMJD2E catalytic domain, FDH-coupled NADH fluorescence (FDH is formaldehyde dehydrogenase); Potency, µM (highest dose often 57.1 µM), inactives show at the highest dose activity change, negative = inhibition, usual class: inhibitors; 1.6% of 230,000 active; AID 2147; active = well fitted inhibition curve with a large enough effect, not every such curve was filed as active; inconclusive = small, poorly fitted or top-dose-only effect, or another doubt; inactive = no such curve, though single readings can be large or run the other way;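 also: potency is read from the fitted curve at half-maximal effect; 0% = wells with enzyme and -100% = buffer wells without enzyme; nearly all actives have a fitted effect of over 50% in size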
JMJD2A Tudor inh: blocks the human JMJD2A Tudor domain. O75164. AlphaScreen JMJD2A-Tudor / H3K4me3 peptide binding. Potency, µM (top dose mostly 114 µM), for inactives: at the top dose activity change, negative = inhibition, usual class: inhibitors. 4.4% of 390,000 active. AID 504339; also: potency is read from the fitted curve at half-maximal effect; % is scaled to controls: 0 for no effect and ±100 for the full control effect; nearly all actives have a fitted effect of over 50% in size
Target sequence (O75164 whole entry, looked up, the tested form may be a part): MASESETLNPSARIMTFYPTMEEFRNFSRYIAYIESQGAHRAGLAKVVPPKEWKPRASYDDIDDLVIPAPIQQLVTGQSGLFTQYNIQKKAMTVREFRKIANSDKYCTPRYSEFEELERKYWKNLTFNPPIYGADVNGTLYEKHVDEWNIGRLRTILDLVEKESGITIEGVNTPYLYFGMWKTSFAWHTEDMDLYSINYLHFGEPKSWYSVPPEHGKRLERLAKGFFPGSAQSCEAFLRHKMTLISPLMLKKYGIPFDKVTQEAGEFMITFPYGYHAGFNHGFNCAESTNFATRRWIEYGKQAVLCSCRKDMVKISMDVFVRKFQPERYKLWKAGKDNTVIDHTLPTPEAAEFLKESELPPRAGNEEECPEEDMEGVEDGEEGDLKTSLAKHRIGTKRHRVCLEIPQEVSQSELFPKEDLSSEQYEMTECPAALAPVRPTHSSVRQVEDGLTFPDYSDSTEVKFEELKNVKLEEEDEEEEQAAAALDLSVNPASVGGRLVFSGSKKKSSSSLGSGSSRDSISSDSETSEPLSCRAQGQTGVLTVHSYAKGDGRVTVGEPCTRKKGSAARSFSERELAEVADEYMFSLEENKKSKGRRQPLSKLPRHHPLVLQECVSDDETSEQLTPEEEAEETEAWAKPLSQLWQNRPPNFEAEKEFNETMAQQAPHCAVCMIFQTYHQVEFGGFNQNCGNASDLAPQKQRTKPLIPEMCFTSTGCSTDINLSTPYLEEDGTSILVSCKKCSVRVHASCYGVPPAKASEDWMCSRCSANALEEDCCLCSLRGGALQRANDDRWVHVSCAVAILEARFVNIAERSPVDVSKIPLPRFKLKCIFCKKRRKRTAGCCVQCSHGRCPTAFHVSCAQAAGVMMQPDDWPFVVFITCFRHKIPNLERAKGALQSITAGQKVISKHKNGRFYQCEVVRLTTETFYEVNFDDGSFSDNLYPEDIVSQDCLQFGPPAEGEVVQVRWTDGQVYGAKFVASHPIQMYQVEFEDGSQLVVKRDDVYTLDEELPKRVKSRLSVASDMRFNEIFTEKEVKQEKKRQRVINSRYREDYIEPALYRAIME
HP1b binding inh: HP1-beta chromodomain-methylated histone interaction inhibition. AlphaScreen HP1-beta / biotin-H3K9me3 peptide binding. Potency, µM (highest dose often 114 µM), for the others: at the top dose activity change, negative = inhibition, hits mostly inhibitors. 0.56% of 390,000 active. P83916. AID 540317; also: potency is read from the fitted curve at half-maximal effect; nearly all actives have a fitted effect of over 70% in size
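AlphaScreen: HP1-beta (50 nM) preformed 30 min with biotin-H3(1-18)K9me3 peptide (50 nM) in PBS pH 7.4, 0.01% Tween-20. Compound added for 30 min at RT, then streptavidin donor/nickel chelate acceptor beads (10 ug/mL) for 30 min.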
Active calls of the source: *; ? = inconclusive; nt = no result given; [ ] = another dose, or the depositor's remark. Unless noted, calls follow the shape of the dose curve; as a rule, active = well fitted inhibition curve with a large enough effect; inconclusive = small, poorly fitted or top-dose-only effect; inactive = no such curve, though single readings can be large or run the other way.

SMILES | BAZ2B block | L3MBTL1 inh | PI5P4Ka inh | JMJD2E inh | JMJD2A Tudor inh | HP1b binding inh
C=CCNCCOCCSc1ccc(Cl)cc1 | ? | 7.6% | 4.6 | ? | 3.16µM* | ?
O=C(Nc1ccccc1Cl)NC1CCCCCCC1 | 5.7% | nt | 2.3 | nt | -2.1% | 45.9%
COc1cc(/C=C(\C#N)C(=O)N2CCCCC2)ccc1O | -3.8% | 7.9% | -7.1 | nt | -1.7% | 42.4%
Fc1ccccc1COc1cccc(/C=N/n2cnnc2)c1 | nt | -3.4% | nt | ? | -14.8% | 12.1%
Cc1cc2c(s1)c1cnn(Cc3ccc(-c4ccccc4)cc3)c(=O)c1n2C | nt | nt | nt | nt | -15.1% | nt
CCCCOc1ccc(Nc2cc(Cl)ccc2C(=O)O)cn1 | 70.8µM* | nt | 0.5 | 2.6% | ? | -30.5%
Cc1oc(-c2ccc(C(=O)NCCCOC(C)C)cc2)nc1CS(=O)(=O)c1ccccc1 | -15.3% | nt | nt | nt | -7.9% | 9.5%
Cc1ccc(NS(=O)(=O)c2cc3c(cc2Cl)CCC(=O)N3)cc1C | nt | nt | nt | nt | -8.2% | nt
Clc1ccccc1NN=Cc1ccccn1 | nt | nt | -7.8 | nt | nt | nt
COc1ccc(NC(=O)CCS(=O)(=O)c2ccc3c(c2)NC(=O)C(C)S3)cc1OC (configuration not stated) | -16.2%[57.1 µM] | nt | -16.5 | nt | 17.8µM* | 0.2%
Clc1ccc2[nH]c3c(c2c1)CCc1cn[nH]c1-3 | ? | -8.5% | 2.0 | ? | 79.4µM* | ?
CCOc1ccc(N(CC(=O)O)S(=O)(=O)c2cccnc2)cc1 | 5.3% | nt | 1.0 | 3.2% | -16.2% | 46.3%
Cn1nc(-c2ccccn2)nc2c(=O)n(C)c(=O)nc1-2 | 10µM* | nt | -6.2 | 7.08µM* | 11.2µM* | 19.5%
CCOCCN1CCN(C2c3ccccc3CSc3ccccc32)CC1 (configuration not stated) | nt | nt | -2.5 | nt | 12.6µM* | ?
C=C(CN(C)C)C(=O)c1ccc(OC2OC(COC(C)=O)C(OC(C)=O)C(OC(C)=O)C2OC(C)=O)cc1 (configuration not stated) | nt | nt | -7.1 | nt | 89.1µM* | 56.2µM*
Cc1cc(-c2ccccc2)[nH]c(=O)c1C#N | -2.0% | 6.0% | -0.2 | ? | -1.5%[57.1 µM] | 51.5%
Cc1ccc(NC(=O)C2CCN(S(=O)(=O)c3ccc4[nH]c(=O)ccc4c3)CC2)cc1C | -13.2% | nt | nt | nt | -8.6% | 30.8%
CCOC(=O)Cn1ccc(NC(=O)COc2ccc(F)cc2)n1 | 7.9% | nt | -8.7 | nt | -9.3% | -12.6%
Cc1ccc(C)c(CSc2nnc(-c3ccccn3)n2N)c1 | nt | -18.2% | 0.8 | 5.0% | 39.8µM* | 25.6%
CCOc1ccc(-c2c(C(=O)N/N=C/C3CCCCC3)nnn2-c2nonc2N)cc1 | ? | nt | -2.4 | nt | -3.8% | 45.0%
O=C(NCc1ccco1)C1CCCN(c2nnc(-n3cccc3)s2)C1 (configuration not stated) | ? | nt | -16.7 | nt | 56.2µM* | ?
O=[N+]([O-])c1ccc2c(c1)/C(=N\O)c1ccccc1-2 | -15.1% | 4.5% | -5.9 | 2.2% | -23.3% | 2.9%
Clc1ccc(CN2CCc3c([nH]c4ccccc34)C2)cc1Cl | 31.6µM* | nt | 36.3 | nt | 15.8µM* | ?
COc1ccc(C(=O)NC(=S)N2CCNC(=O)C2)cc1Br | ? | 9.2% | -17.1 | -3.7% | 35.5µM* | -16.1%
CCOc1ccc(Nc2nc(N)c([N+](=O)[O-])c(N3CCOCC3)n2)cc1 | -17.4% | nt | -11.2 | nt | -20.0% | -7.1%
SMILES | BAZ2B block | L3MBTL1 inh | PI5P4Ka inh | JMJD2E inh | JMJD2A Tudor inh | HP1b binding inh
COCCN1CCc2[nH]c(=S)[nH]c(=O)c2C1 | ? | 4.7% | 3.4 | ? | -2.1% | 24.8%
O=C(NCc1n[nH]c(=S)n1-c1cccc(Cl)c1)c1ccc(S(=O)(=O)N2CCCCC2)cc1 | 16.5% | nt | -0.3 | nt | -30.7% | 21.1%
O=C(Nc1cccc(S(=O)(=O)NC2=NCCC2)c1)C1CC(=O)N(c2ccc3c(c2)OCCO3)C1 (configuration not stated) | ? | -17.3% | 6.7 | 5.3% | ? | 14.7%
COc1cc(C2CC(=O)N(Cc3cccc(F)c3)c3ccccc3S2)cc(OC)c1OC (configuration not stated) | -6.2% | nt | nt | nt | -18.9% | 26.3%
O=C1NN(c2ccc(Cl)c(Cl)c2)C(=O)/C1=C/c1cccc(OC(=O)c2cccs2)c1 | 50.1µM* | nt | nt | 3.6% | nt | nt
CNS(=O)(=O)c1cc(C(=O)O)ccc1OC | -17.5% | 4.2% | -24.7 | 9.2% | 12.6µM* | 11.6%
COc1ccc(C2CC(=O)N3CN(C4CCCCC4)CSC3=C2C#N)cc1 (configuration not stated) | nt | nt | nt | nt | 7.08µM* | ?
CCCCc1ccc(NC(=O)Cn2cnc3c(oc4ccccc43)c2=O)cc1 | ? | nt | nt | nt | ? | -0.1%
Cc1sc2nc(CN3CCOCC3)nc(N3CCOCC3)c2c1C | 50.1µM* | nt | 2.5 | ? | ? | ?
O=C(NC(=S)NCCN1CCOCC1)c1ccc(F)cc1 | -4.2% | 0.4% | 4.5 | 4.5% | 1.4% | 40.3%
COc1ccccc1CN1CCCCC1C(=O)O (configuration not stated) | -9.0% | -0.1% | -2.6 | 4.2% | 35.5µM* | 57.1%
COc1ccc(C(C(=O)Nc2ccc(C(C)C)cc2)N(C)C(=O)c2ccc(=O)[nH]c2)cc1 (configuration not stated) | -5.9% | nt | -29.5 | 5.9% | 50.1µM* | -16.5%
O=C(/C=C/c1ccco1)Nc1cccc(NC(=O)/C=C/c2ccco2)n1 | ? | ? | -58.4* | ? | ? | -6.7%
O=c1oc2ccccc2cc1-c1nnc(Nc2ccc(Cl)cc2Cl)s1 | 3.3% | nt | nt | nt | -23.5% | 12.4%
CC(C(=O)O)N1C(=O)/C(=C/C=C/c2ccco2)SC1=S (configuration not stated) | 2.51µM* | 1.12µM* | -101.1* | 0.891µM* | 3.16µM* | ?

Screening data: PubChem BioAssay, National Center for Advancing Translational Sciences (NCATS)
